Results published in PubChem BioAssay (NCATS).
Inconclusive results are not listed. Where a call stands in place of a potency, no number is given. A number with no mark means an inactive call. Activity calls are given as the source filed them. The call rests on the fitted dose curve; in most records, active means well fitted curve in the direction sought with a large enough effect; inconclusive means small, poorly fitted or top-dose-only effect, or another doubt; inactive means no such curve, though single readings can be large; an effect the other way counts as inactive or inconclusive.

Experiments:
[1] = tested on: Zika virus NS2B-NS3 protease; test: Primary screen GU AMC qHTS for Zika virus inhibitors (AID 1347154); further: nearly all actives have a fitted effect of over 70% in size
How it was run: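 Unlinked Zika NS2B hydrophilic domain/NS3 protease domain noncovalent complex (25 nM final) in 10 mM Tris-HCl pH 8.0, 0.01% Tween 20, with AMC peptide substrate. Fluorescence (ex 340, em 450 nm) change over 15 min, room temperature; percent inhibition fitted to 4-parameter Hill equation.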

[2] = biological target: Lysine-specific demethylase 5B (Homo sapiens) (UniProt Q9UGL1); test: Optimization screen for KDM5B Histone Demethylases FDH coupled qHTS against the LOPAC library (AID 1347166)
Lysine-specific demethylase 5B (Homo sapiens), sequence (Q9UGL1 whole entry, looked up): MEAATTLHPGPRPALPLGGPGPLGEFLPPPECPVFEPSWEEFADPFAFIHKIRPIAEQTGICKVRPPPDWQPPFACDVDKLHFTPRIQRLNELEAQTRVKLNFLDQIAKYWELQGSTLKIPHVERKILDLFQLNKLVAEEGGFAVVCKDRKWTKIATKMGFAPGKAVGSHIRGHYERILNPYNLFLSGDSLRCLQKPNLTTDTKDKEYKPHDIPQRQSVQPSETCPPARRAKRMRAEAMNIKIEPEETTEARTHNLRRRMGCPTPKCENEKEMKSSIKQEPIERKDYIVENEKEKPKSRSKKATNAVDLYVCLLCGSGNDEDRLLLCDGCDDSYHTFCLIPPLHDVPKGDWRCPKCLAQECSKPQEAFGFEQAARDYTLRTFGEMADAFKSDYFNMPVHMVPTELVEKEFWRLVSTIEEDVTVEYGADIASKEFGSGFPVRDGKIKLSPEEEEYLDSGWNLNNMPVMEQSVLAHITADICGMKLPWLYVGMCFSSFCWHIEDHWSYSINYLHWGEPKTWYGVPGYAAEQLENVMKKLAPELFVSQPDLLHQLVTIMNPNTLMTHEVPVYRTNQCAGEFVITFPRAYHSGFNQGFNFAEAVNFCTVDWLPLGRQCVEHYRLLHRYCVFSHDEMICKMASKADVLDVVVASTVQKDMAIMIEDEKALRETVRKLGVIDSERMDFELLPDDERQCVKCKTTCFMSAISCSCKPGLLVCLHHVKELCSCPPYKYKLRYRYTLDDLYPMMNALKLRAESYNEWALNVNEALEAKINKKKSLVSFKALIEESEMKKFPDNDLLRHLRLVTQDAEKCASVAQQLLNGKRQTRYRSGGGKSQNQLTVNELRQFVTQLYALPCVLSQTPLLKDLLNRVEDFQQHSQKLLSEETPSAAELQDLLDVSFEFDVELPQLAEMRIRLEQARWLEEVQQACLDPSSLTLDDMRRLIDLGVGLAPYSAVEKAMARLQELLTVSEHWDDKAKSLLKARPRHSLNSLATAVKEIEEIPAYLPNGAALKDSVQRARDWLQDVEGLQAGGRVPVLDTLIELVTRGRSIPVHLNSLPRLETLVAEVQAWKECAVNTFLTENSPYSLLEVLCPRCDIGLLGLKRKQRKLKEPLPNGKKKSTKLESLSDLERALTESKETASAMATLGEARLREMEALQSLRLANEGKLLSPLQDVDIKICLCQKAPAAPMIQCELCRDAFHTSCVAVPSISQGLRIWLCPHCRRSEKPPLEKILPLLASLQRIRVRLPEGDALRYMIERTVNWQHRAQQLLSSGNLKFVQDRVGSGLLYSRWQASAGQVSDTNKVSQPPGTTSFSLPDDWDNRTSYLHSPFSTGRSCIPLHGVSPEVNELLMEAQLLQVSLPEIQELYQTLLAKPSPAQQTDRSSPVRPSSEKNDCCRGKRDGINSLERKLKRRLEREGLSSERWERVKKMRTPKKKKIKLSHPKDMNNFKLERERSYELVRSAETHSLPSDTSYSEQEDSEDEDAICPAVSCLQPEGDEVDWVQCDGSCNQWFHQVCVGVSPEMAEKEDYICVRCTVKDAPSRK
How it was run: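 KDM5BDeltaAP (200nM final) in 50mM HEPES pH 7.5, 0.01% Tween-20 was preincubated with compound for 10 min at room temperature. A substrate mix of 12.5uM H3K4Me3, 25uM a-ketoglutarate, ascorbate, Fe2+, NAD+ and formaldehyde dehydrogenase was then added. NADH fluorescence (340/450 nm) was read initially and after 30 min.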

[3] = tested on: Zika virus NS2B-NS3 protease (unlinked); test: Optimization of GU AMC qHTS for Zika virus inhibitors: Unlinked NS2B-NS3 protease assay (AID 1347151); further: series mostly up to about 52 µM; nearly all actives have a fitted effect of over 80% in size
How it was run: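 Fluorescence read-out (340 nm ex / 450 nm em) of AMC peptide cleavage, taken immediately and after 15 min at room temperature (~20% conversion). Enzyme was the unlinked NS2B–NS3 complex at 25 nM in Tris pH 8.0 buffer.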

[4] = tested on: Zika virus NS2B-NS3 protease (unlinked complex); test: Primary screen GU Rhodamine qHTS for Zika virus inhibitors: Unlinked NS2B-NS3 protease assay (AID 1347159); further: nearly all actives have a fitted effect of over 60% in size
How it was run: (§1)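 Unlinked NS2B/NS3, 25 nM; Rhod110 peptide, 1.5 microM; compounds, up to 114 microM. Reaction run 15 min at RT in 10 mM Tris-HCl pH 8.0, 0.01% Tween 20; kinetic fluorescence change fitted with a 4-parameter Hill model.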

[5] = tested on: Zika virus NS2B-NS3 protease (linked construct); test: Primary screen NINDS Rhodamine qHTS for Zika virus inhibitors (AID 1347160); further: nearly all actives have a fitted effect of over 55% in size
How it was run: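 Single-chain NS2B-NS3 protease, 25 nM, pH 8.0; compounds preincubated 15 min. Activity: Rhodamine110 release from 1.5 microM substrate over 15 min, room temperature, data fitted to 4-parameter Hill.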

[6] = Confirmatory screen GU Rhodamine qHTS for Zika virus inhibitors qHTS (AID 1347157); further: nearly all actives have a fitted effect of over 70% in size; further: potency means the concentration at half of the fitted maximal effect
How it was run: as §1

[7] = Confirmatory screen NINDS Rhodamine qHTS for Zika virus inhibitors (AID 1347161); further: nearly all actives have a fitted effect of over 60% in size; further: potency means the concentration at half of the fitted maximal effect;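 on activity change, negative = inhibition: purified Zika NS2B-NS3 protease with linked NS2B cofactor domain and Rhodamine110 peptide substrate; series mostly up to about 110 µM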
How it was run: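 In 10 mM Tris-HCl pH 8.0 containing 0.01% Tween 20, linked NS2B-NS3 protease (25 nM final) is exposed to test compounds for 15 min. Cleavage of 1.5 microM Rhodamine110 substrate is tracked by fluorescence over 15 min.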

[8] = Tertiary RLuc qRT-PCR qHTS assay for Zika virus inhibitors (AID 1347169); further: top concentration of the series differs between compounds; nearly all actives have a fitted effect of over 55% in size
How it was run: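 Luminescence read-out: live-cell Renilla luciferase substrate applied to infected Vero cells, signal measured after 1-1.5 hrs. Cells had received compound before ZIKV-RLuc (Cambodian strain, MOI 1-2) infection and were incubated 48-72 hrs at 37 degrees C.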

[9] = tested on: Zika virus NS2B-NS3 protease (linked); test: 384 well plate NINDS AMC confirmatory qHTS for Zika virus inhibitors (AID 1347163); settings: Recombinant NS2B-NS3 protease, Ac-VKTGKR-AMC fluorescence; further: potency means the concentration at half of the fitted maximal effect; nearly all actives have a fitted effect of over 50% in size
How it was run: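 Fluorescence at 355/460 nm was read after 25 minutes of cleavage of 30 microM Ac-VKTGKR-AMC at room temperature, in the dark. Before substrate addition, compounds (up to 1 mM final) sat ~15 minutes with 5, 30 or 60 nM linked protease. Signals were normalized to no-enzyme and no-inhibitor wells.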

Question: What does the source list for `CC(C)[C@@]1(NC(=O)[C@@H]2C[C@@H]3c4cccc5[nH]cc(c45)C[C@H]3N(C)C2)O[C@@]2(O)[C@@H]3CCCN3C(=O)[C@H](Cc3ccccc3)N2C1=O`?
Answer: Potency [1]: inactive; Potency [2]: inactive

Question: Which Potency [1] does the source give for `O=c1c2ccccc2[se]n1-c1ccccc1` here?
Answer: Its Potency is “inactive”.

Question: With `CCCN(CCC)[C@@H]1CCc2cccc(O)c2C1` as the molecule, how does the Potency [3] read?
Answer: The Potency was “inactive”.

Question: And the Potency [1]?
Answer: The Potency was “inactive”.

Question: With `Cc1cc(C)cc(C(=O)OC2C[C@H]3CC[C@@H](C2)N3C)c1` (stereo partly drawn) as the molecule, how does the Potency [1] read?
Answer: The Potency was “inactive”.

Question: For `CCN1C[C@@]2(COC)C3[C@@H](OC)C4[C@@H]1C3([C@@H]1C[C@]3(O)[C@H](OC(=O)c5ccccc5)[C@@H]1[C@]4(OC(C)=O)[C@@H](O)[C@@H]3OC)[C@H](OC)C[C@H]2O`, which Potency [3] is on record?
Answer: The Potency was “inactive”.

Question: With `Oc1ccc2c3c1O[C@H]1c4[nH]c5ccccc5c4C[C@@]4(O)C(C2)N(CC2CC2)CCC314` (stereo partly drawn) as the molecule, how does the Potency [3] read?
Answer: The Potency was “inactive”.

Question: What about the Potency [1] of the same molecule?
Answer: Its Potency is “inactive”.

Question: And the Potency [2]?
Answer: Its Potency is “inactive”.

Question: With `N=C(N)c1ccc(CS(=O)(=O)F)cc1` as the molecule, how does the Potency [3] read?
Answer: Its Potency is “inactive”.

Question: And the Potency [2]?
Answer: Its Potency is “inactive”.

Question: For `Oc1ccc2c3c1O[C@H]1c4oc5ccccc5c4C[C@@]4(O)C(C2)N(CC2CC2)CCC314` (stereo partly drawn), which Potency [3] is on record?
Answer: The Potency was “inactive”.

Question: What about the Potency [2] of the same molecule?
Answer: The Potency was “inactive”.

Question: Which results are given for `CCOC(=O)c1ncn2c1[C@@H]1CCCN1C(=O)c1cc(OC)ccc1-2`?
Answer: Potency [3]: inactive; Potency [2]: inactive

Question: Which Potency [1] does the source give for `C=C(C)[C@H]1O[C@H]2CC[C@@]3(C)[C@@](O)(CC[C@H]4[C@@H]5OC(C)(C)[C@H]6C[C@@H]7C(=C)Cc8c(Cl)cc9[nH]c(c5c9c8[C@@]76O)[C@@]43C)[C@]23O[C@@H]3[C@H]1O` here?
Answer: Its Potency is “inactive”.

Question: And the Potency [4]?
Answer: The Potency was “inactive”.

Question: What about the Potency [5] of the same molecule?
Answer: Its Potency is “inactive”.

Question: Which Potency [3] does the source give for `CC(N)Cc1c[nH]c2ccc(O)cc12` (stereo not drawn) here?
Answer: Its Potency is “inactive”.

Question: And the Potency [1]?
Answer: Its Potency is “inactive”.

Question: What about the Potency [2] of the same molecule?
Answer: Its Potency is “inactive”.

Question: Which results are given for `CCNC(=O)[C@H]1O[C@@H](n2cnc3c(N)ncnc32)[C@H](O)[C@@H]1O`?
Answer: Potency [3]: inactive; Potency [1]: inactive; Potency [2]: inactive

Question: What does the source list for `CN1CC[C@@]2(C)c3cc(OC(=O)Nc4ccccc4)ccc3N(C)[C@@H]12`?
Answer: Potency [3]: inactive; Potency [1]: inactive

Question: For `CN1CCC[C@@H]1Cc1c[nH]c2ccc(Nc3ncccc3[N+](=O)[O-])cc12`, which Potency [3] is on record?
Answer: Its Potency is “inactive”.

Question: What about the Potency [4] of the same molecule?
Answer: Its Potency is “inactive”.

Question: And the Potency [5]?
Answer: The Potency was “inactive”.

Question: Which Potency [3] does the source give for `C[N+]1(C)CCc2cc3c(cc2[C@H]1[C@@H]1OC(=O)c2c1ccc1c2OCO1)OCO3` here?
Answer: Its Potency is “inactive”.

Question: What about the Potency [2] of the same molecule?
Answer: Its Potency is “inactive”.

Question: For `COc1ccc2[nH]cc(CCN)c2c1`, which Potency [3] is on record?
Answer: Its Potency is “inactive”.

Question: And the Potency [1]?
Answer: Its Potency is “inactive”.

Question: What about the Potency [5] of the same molecule?
Answer: Its Potency is “inactive”.

Question: Which Potency [3] does the source give for `Nc1ccc(CCN2CCN(c3cccc(C(F)(F)F)c3)CC2)cc1` here?
Answer: The Potency was “inactive”.

Question: And the Potency [1]?
Answer: The Potency was “inactive”.

Question: And the Potency [2]?
Answer: Its Potency is “inactive”.

Question: Which results are given for `Ic1ccccc1CNC1C2CCN(CC2)C1C(c1ccccc1)c1ccccc1` (stereo not drawn)?
Answer: Potency [3]: inactive; Potency [2]: inactive

Question: Which Potency [1] does the source give for `CCCSP(=O)(OCC)SCCC` here?
Answer: Its Potency is “inactive”.

Question: Which results are given for `CC(N)Cc1c[nH]c2ccc(OCc3cccs3)cc12` (stereo not drawn)?
Answer: Potency [3]: inactive; Potency [1]: inactive; Potency [2]: inactive

Question: Which Potency [6] does the source give for `COC(=O)C1(C)CCC(O)C2(C)c3cc(O)c(C(C)C)cc3C(O)C(OC(C)=O)C12` (stereo not drawn) here?
Answer: The Potency was 24.2 µM (active).

Question: What about the Potency [7] of the same molecule?
Answer: The Potency was 27.1 µM (active).

Question: And the Potency [8]?
Answer: The Potency was “inactive”.

Question: What does the source list for `CCN1CC2(COC)C3[C@@H](OC)C4C1C3(C1C[C@]3(O)[C@H](OC(=O)c5ccccc5)C1[C@]4(OC(C)=O)[C@@H](O)[C@@H]3OC)[C@H](OC)C[C@H]2O` (stereo partly drawn)?
Answer: Potency [6]: inactive; Potency [7]: inactive; Potency [8]: inactive

Question: For `O=C1OC2(c3cc(Br)c(O)cc3Oc3c2cc(Br)c(O)[c]3[Hg])c2ccccc21` (stereo not drawn), which Potency [7] is on record?
Answer: The Potency was “inactive”.

Question: And the activity change, negative = inhibition [8]?
Answer: Its activity change, negative = inhibition is -7.05% [at 0.566 µM].

Question: With `CN(C)[C@@H]1C(=O)C(C(N)=O)=C(O)[C@@]2(O)C(=O)C3=C(O)c4c(O)ccc(Cl)c4[C@@](C)(O)[C@H]3C[C@@H]12` as the molecule, how does the Potency [9] read?
Answer: The Potency was 0.562 µM (active).
